{"source": "paper PMC7862700", "about": "“An all-to-all approach to the identification of sequence-specific readers for epigenetic DNA modifications on cytosine”", "assay_in_all_cases": "DAPPL (digital affinity profiling via proximity ligation, sequencing); 10 mM Tris-HCl pH 7.5, 50 mM NaCl, 1 mM DTT, 4% glycerol, room temperature, 30 min; GST-TFs on glutathione beads, 16-mer random dsDNA library, 0.1% formaldehyde crosslink after washing; high values mean tight binding", "conditions_in_all_cases": "protein: recombinant; tags: N-terminal GST; dsDNA, one strand shown", "key": {"ELF4": {"target": "ELF4 (Homo sapiens, UniProt Q99607 1-663)", "sequence (Q99607 whole entry, the tested form may be a part)": "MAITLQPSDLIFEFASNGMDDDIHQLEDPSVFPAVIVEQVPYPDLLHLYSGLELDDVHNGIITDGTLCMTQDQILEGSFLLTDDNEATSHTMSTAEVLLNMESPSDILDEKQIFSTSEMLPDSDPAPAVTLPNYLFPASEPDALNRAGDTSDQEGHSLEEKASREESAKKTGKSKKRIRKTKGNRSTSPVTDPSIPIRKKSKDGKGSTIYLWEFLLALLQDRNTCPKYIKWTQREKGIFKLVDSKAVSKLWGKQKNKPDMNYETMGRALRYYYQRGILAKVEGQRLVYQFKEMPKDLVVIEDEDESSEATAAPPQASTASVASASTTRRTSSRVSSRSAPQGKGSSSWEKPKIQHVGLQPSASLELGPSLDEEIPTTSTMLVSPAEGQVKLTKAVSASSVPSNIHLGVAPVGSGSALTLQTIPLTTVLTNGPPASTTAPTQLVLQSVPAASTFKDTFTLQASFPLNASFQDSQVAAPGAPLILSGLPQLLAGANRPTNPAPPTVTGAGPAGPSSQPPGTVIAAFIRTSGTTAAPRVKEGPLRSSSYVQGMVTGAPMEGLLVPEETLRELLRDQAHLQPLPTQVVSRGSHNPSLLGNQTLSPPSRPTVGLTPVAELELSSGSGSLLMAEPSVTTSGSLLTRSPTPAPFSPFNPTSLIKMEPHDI", "method_in_brief": "(§1)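 In yeast, human transcription factors were expressed with a GST fusion, then pulled down on glutathione beads and given DNA barcodes. Pooled with a tag-only sample, they were exposed to 200 nmole of a 16-mer random double-stranded DNA library (Tris/NaCl/DTT/glycerol buffer, room temperature, 30 min), washed, crosslinked with 0.1% formaldehyde, proximity-ligated using BsaI/T4 ligase for 1 h at 37 °C, PCR-amplified and read on an Illumina NextSeq500. Each hexamer's frequency of reads for a factor, divided by the matching frequency for the tag-only sample, gives the binding signal.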"}, "ELK1": {"target": "T1, ELK1 (Homo sapiens, UniProt P19419 1-428)", "T1 sequence": "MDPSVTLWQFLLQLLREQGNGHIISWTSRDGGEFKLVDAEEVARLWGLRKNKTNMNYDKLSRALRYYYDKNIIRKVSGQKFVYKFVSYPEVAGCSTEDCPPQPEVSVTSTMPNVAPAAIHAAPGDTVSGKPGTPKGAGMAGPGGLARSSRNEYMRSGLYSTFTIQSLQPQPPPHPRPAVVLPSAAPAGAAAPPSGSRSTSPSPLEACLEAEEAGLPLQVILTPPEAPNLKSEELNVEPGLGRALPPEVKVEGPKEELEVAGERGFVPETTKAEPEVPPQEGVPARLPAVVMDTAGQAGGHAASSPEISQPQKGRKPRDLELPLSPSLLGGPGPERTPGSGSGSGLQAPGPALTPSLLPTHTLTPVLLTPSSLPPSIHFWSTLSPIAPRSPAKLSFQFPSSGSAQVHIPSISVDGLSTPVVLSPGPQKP", "method_in_brief": "as §1"}, "ERG": {"target": "T2, ERG (Homo sapiens, UniProt P11308 1-479)", "T2 sequence": "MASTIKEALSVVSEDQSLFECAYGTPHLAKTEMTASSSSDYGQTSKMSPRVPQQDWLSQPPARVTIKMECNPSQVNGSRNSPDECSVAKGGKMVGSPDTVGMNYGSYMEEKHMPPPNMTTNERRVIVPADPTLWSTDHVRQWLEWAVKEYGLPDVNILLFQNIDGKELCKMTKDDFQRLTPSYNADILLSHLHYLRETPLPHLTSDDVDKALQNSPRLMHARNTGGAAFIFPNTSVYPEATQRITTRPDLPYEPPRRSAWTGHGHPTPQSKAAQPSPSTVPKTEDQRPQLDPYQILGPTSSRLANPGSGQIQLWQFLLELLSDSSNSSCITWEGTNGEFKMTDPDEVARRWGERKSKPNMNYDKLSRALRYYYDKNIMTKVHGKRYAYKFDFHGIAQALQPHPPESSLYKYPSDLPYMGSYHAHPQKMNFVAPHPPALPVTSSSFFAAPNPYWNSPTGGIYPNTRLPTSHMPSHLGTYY", "method_in_brief": "as §1"}, "ELK4": {"target": "T3, ELK4 (Homo sapiens, UniProt P28324-2 1-405)", "T3 sequence": "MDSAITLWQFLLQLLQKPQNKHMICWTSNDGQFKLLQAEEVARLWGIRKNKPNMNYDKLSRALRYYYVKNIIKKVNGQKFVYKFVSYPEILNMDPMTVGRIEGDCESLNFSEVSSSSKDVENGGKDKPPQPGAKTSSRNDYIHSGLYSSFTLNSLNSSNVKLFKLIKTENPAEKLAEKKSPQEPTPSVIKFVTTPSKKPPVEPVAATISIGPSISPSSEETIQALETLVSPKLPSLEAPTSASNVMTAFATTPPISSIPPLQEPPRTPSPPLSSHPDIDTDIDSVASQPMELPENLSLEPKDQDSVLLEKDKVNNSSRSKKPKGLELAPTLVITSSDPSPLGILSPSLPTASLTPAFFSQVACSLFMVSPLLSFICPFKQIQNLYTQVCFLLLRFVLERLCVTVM", "method_in_brief": "as §1"}, "ELF3": {"target": "T4, ELF3 (Homo sapiens, UniProt P78545 1-371)", "T4 sequence": "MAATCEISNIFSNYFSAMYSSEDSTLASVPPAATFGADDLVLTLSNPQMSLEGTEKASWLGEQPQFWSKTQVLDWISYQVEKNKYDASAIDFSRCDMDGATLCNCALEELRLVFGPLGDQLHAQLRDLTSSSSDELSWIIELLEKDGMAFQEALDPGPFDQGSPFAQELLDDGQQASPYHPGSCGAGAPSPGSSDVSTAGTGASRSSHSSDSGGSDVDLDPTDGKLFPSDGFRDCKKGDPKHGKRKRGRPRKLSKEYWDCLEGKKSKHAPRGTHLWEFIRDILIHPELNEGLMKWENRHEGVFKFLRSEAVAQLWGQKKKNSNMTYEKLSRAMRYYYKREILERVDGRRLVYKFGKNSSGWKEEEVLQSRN", "method_in_brief": "as §1"}, "CRX": {"target": "CRX (Homo sapiens, UniProt O43186 1-299)", "sequence (O43186 whole entry)": "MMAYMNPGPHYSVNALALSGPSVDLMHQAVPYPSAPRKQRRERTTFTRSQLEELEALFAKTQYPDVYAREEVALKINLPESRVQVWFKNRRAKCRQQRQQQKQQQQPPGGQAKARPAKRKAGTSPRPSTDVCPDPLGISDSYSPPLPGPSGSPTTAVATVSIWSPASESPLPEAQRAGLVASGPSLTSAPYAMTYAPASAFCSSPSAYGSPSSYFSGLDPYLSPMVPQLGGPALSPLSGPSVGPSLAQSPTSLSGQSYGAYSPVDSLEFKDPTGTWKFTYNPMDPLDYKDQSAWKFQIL", "method_in_brief": "as §1"}, "ETV1": {"target": "ETV1 (Homo sapiens, UniProt P50549 1-477)", "sequence (P50549 whole entry)": "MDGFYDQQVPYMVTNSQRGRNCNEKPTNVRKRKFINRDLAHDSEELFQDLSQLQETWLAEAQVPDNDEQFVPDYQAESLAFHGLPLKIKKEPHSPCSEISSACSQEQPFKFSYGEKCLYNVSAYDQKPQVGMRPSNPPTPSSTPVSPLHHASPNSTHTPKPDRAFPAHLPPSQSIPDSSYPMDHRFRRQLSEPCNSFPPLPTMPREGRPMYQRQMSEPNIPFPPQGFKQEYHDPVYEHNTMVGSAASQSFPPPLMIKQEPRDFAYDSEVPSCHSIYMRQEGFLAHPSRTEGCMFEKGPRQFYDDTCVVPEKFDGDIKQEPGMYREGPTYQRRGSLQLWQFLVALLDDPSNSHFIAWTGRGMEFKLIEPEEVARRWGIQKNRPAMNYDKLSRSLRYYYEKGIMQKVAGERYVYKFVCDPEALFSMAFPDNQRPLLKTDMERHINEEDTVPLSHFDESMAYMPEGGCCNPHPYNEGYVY", "method_in_brief": "as §1"}, "ERF": {"target": "T5, ERF (Homo sapiens, UniProt P50548 1-548)", "T5 sequence": "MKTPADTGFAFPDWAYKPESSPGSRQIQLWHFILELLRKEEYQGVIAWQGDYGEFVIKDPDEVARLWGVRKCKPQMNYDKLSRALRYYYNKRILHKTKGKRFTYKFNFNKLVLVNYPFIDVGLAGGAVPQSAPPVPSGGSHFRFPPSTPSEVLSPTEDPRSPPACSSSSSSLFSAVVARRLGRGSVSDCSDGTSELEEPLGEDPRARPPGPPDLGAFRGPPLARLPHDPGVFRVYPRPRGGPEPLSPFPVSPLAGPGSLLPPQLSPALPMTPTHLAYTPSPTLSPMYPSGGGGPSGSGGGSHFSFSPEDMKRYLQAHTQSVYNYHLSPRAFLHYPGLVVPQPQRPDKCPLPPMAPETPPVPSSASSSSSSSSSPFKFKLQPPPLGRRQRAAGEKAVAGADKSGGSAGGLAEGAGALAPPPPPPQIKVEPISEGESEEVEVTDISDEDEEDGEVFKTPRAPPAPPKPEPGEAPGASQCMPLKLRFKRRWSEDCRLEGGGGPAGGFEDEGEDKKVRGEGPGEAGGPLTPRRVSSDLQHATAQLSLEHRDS", "method_in_brief": "as §1"}, "SPDEF": {"target": "T6, SPDEF (Homo sapiens, UniProt O95238 1-335)", "T6 sequence": "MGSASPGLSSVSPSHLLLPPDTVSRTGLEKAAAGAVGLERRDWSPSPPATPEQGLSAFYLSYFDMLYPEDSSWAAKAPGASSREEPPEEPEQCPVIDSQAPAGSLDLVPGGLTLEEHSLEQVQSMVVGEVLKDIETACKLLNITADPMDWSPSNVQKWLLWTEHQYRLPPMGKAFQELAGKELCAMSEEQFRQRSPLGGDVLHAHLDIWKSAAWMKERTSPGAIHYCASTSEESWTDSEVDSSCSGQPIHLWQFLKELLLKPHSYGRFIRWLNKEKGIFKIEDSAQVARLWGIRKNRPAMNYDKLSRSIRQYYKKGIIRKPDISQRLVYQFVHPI", "method_in_brief": "as §1"}, "ETV3": {"target": "T7, ETV3 (Homo sapiens, UniProt P41162-2 1-143)", "T7 sequence": "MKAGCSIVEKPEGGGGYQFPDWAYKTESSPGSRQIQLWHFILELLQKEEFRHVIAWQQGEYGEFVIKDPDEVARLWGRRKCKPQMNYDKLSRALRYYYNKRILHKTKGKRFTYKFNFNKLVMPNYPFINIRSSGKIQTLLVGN", "method_in_brief": "as §1"}, "GABPA": {"target": "T8, GABPA (Homo sapiens, UniProt Q06546 1-454)", "T8 sequence": "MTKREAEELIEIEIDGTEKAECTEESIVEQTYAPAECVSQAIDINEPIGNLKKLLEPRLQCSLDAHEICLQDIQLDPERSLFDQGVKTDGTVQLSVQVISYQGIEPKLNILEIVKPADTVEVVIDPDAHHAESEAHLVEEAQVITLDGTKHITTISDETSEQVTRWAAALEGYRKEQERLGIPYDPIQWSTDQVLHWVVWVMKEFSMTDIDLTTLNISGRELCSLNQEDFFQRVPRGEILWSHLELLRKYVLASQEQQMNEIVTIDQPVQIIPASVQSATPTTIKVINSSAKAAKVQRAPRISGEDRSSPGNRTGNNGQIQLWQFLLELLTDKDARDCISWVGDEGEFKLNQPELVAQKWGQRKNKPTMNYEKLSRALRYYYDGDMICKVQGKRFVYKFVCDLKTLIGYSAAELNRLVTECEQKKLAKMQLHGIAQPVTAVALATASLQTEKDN", "method_in_brief": "as §1"}, "ELF1": {"target": "ELF1 (Homo sapiens, UniProt P32519 1-619)", "sequence (P32519 whole entry)": "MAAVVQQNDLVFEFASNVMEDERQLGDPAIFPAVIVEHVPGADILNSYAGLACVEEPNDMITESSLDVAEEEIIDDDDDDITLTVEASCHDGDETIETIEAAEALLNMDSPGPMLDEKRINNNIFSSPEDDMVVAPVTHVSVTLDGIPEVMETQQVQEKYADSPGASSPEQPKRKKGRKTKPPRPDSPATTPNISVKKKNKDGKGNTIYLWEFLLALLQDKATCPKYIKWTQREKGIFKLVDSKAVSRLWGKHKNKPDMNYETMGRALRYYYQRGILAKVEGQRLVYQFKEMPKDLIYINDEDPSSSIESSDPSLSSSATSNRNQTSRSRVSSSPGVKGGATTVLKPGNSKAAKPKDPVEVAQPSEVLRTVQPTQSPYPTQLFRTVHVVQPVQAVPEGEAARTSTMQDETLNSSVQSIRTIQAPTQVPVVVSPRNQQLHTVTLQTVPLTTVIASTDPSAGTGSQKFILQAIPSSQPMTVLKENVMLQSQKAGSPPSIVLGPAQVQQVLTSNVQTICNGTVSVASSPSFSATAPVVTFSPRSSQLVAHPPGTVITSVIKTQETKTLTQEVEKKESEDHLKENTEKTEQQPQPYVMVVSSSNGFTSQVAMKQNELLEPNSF", "method_in_brief": "as §1"}, "ELK3": {"target": "T9, ELK3 (Homo sapiens, UniProt P41970 1-407)", "T9 sequence": "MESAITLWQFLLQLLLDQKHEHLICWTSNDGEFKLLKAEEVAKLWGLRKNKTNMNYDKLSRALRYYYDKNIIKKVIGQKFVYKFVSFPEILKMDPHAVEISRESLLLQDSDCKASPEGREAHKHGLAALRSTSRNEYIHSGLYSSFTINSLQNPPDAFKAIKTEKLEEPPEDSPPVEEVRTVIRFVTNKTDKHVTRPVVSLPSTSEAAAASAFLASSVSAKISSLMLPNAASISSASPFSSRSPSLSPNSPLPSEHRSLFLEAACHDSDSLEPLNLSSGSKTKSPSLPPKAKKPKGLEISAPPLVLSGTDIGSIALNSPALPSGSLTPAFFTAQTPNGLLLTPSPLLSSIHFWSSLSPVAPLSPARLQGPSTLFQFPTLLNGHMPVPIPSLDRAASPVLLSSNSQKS", "method_in_brief": "as §1"}, "ETV2": {"target": "T10, ETV2 (Homo sapiens, UniProt O00321 1-342)", "T10 sequence": "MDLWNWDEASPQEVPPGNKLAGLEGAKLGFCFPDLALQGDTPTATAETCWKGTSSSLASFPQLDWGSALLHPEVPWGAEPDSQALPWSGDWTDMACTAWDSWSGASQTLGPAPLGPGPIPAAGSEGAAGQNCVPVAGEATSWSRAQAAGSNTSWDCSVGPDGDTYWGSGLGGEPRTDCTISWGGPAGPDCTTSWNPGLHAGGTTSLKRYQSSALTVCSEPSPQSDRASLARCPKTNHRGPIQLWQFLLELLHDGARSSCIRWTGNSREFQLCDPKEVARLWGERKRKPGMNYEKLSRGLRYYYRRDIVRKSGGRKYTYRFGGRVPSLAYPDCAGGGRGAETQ", "method_in_brief": "as §1"}, "ETV6": {"target": "ETV6 (Homo sapiens, UniProt P41212 1-452)", "sequence (P41212 whole entry)": "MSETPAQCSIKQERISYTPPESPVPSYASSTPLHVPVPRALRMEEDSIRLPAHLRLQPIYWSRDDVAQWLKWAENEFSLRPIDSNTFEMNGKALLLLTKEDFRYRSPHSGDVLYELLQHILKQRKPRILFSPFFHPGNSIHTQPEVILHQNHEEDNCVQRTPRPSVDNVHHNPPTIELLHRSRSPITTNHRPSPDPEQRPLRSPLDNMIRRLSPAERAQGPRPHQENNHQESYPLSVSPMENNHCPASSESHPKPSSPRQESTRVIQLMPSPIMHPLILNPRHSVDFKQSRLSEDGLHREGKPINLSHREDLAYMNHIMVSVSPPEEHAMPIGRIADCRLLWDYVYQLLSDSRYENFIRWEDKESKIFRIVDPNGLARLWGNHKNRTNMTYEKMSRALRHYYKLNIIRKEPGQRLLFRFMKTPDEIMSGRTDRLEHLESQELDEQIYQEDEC", "method_in_brief": "as §1"}}}
{"sequence": "AGGTAC", "values": [{"measurement": "binding signal", "setting": "ELF4", "value": "1.01 fold enrichment (6-mer frequency, TF over GST control)"}]}
{"sequence": "TTGAAG", "values": [{"measurement": "binding signal", "setting": "ELK1", "value": "1.06 fold enrichment (6-mer frequency, TF over GST control)"}, {"measurement": "binding signal", "setting": "ERG", "value": "1.02 fold enrichment (6-mer frequency, TF over GST control)"}, {"measurement": "binding signal", "setting": "ELK4", "value": "1.09 fold enrichment (6-mer frequency, TF over GST control)"}, {"measurement": "binding signal", "setting": "ELF3", "value": "1.07 fold enrichment (6-mer frequency, TF over GST control)"}, {"measurement": "binding signal", "setting": "CRX", "value": "1.03 fold enrichment (6-mer frequency, TF over GST control)"}, {"measurement": "binding signal", "setting": "ETV1", "value": "1.01 fold enrichment (6-mer frequency, TF over GST control)"}, {"measurement": "binding signal", "setting": "ERF", "value": "1.01 fold enrichment (6-mer frequency, TF over GST control)"}, {"measurement": "binding signal", "setting": "SPDEF", "value": "1.03 fold enrichment (6-mer frequency, TF over GST control)"}, {"measurement": "binding signal", "setting": "ETV3", "value": "1.02 fold enrichment (6-mer frequency, TF over GST control)"}]}
{"sequence": "GTCACC", "values": [{"measurement": "binding signal", "setting": "ELF4", "value": "1.01 fold enrichment (6-mer frequency, TF over GST control)"}]}
{"sequence": "CAAACG", "values": [{"measurement": "binding signal", "setting": "ELK1", "value": "1.04 fold enrichment (6-mer frequency, TF over GST control)"}, {"measurement": "binding signal", "setting": "GABPA", "value": "1.05 fold enrichment (6-mer frequency, TF over GST control)"}, {"measurement": "binding signal", "setting": "ELF1", "value": "1.04 fold enrichment (6-mer frequency, TF over GST control)"}, {"measurement": "binding signal", "setting": "ELK3", "value": "1.07 fold enrichment (6-mer frequency, TF over GST control)"}, {"measurement": "binding signal", "setting": "ELK4", "value": "1.05 fold enrichment (6-mer frequency, TF over GST control)"}, {"measurement": "binding signal", "setting": "ETV2", "value": "1.02 fold enrichment (6-mer frequency, TF over GST control)"}, {"measurement": "binding signal", "setting": "ELF3", "value": "1.06 fold enrichment (6-mer frequency, TF over GST control)"}, {"measurement": "binding signal", "setting": "ERF", "value": "1.03 fold enrichment (6-mer frequency, TF over GST control)"}, {"measurement": "binding signal", "setting": "SPDEF", "value": "1.02 fold enrichment (6-mer frequency, TF over GST control)"}, {"measurement": "binding signal", "setting": "ETV3", "value": "1.04 fold enrichment (6-mer frequency, TF over GST control)"}, {"measurement": "binding signal", "setting": "ETV6", "value": "1.02 fold enrichment (6-mer frequency, TF over GST control)"}]}
